Experimental findings from PubChem BioAssay (EPA / NIEHS) are described below.

Records with an inconclusive call do not appear. Active and inactive are the calls of the source. Rule for the calls: active = hit-call score of the fitted dose curve at least 0.9, where 1 is the maximum; inconclusive = response in the unintended direction; inactive = score below 0.9. Where a SMILES comes first, the peptide text is derived from it. Bridges are numbered along the chain shown (N, C = ends). [ ]: non-standard residue; d: D form. hArg = N=C(N)NCCCC[C@H](N)C(=O)O; Mpa = O=C(O)CCS

Chain of Cellular tumor antigen p53 (Homo sapiens) (P04637 whole entry, looked up): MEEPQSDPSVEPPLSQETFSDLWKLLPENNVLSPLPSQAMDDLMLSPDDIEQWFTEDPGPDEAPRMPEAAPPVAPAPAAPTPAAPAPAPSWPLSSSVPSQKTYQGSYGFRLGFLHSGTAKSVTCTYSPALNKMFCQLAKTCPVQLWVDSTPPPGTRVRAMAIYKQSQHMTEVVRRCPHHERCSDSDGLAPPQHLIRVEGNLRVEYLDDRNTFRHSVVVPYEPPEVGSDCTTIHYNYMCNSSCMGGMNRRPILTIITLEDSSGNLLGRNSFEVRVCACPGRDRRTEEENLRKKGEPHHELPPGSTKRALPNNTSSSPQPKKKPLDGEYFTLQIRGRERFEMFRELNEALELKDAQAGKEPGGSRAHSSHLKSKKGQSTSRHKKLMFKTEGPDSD

One assay deals with Cellular tumor antigen p53 (Homo sapiens) (UniProt P04637). As to the kind of experiment: TOX21_p53_BLA_p3_ratio: Tox21 HCT-116 p53 Agonism Beta-lactamase Assay, Ratio, Phase 3 (AID 2283596). Summed up:
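HCT116 p53-bla cells (4000/well) given compound in DMSO (217-fold dilution) after 5 h, incubated 16 h at 37C. CCF4-AM substrate 2 h at room temperature; 460/530 nm emission ratio, gain fitted against DMSO.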
In the case of `Cc1nc(-c2ccc(Cl)cc2)oc1COC(C)(C)C(=O)O`, the outcome was inactive. For `CCCCCCCC/C=C\CCCCCCCC(=O)OC`, the outcome was inactive. In the case of `O=C(O)CCNC(=O)c1ccccc1`, the result was inactive. For the molecule `CC(C)(C)c1ccc(C=O)cc1`, the outcome was inactive. In the case of `CN(C)CC/C=C1\c2ccccc2COc2ccccc21`, the outcome was inactive. For the molecule `Cc1ccc(C(=O)c2ccc(CC(=O)O)n2C)cc1`, the outcome was inactive. The same measure, in the same setting: for `CC(C)CCC[C@@H](C)[C@H]1CC(=O)C2=C3CC[C@H]4C[C@@H](O)CC[C@]4(C)[C@H]3CC[C@@]21C` the value was “inactive”; for `CC1(C)CO[C@@H](CC(=O)O)CN1`, “inactive”. The same measure, in the same setting: for `C=CC(=O)OCCOCCOC(=O)C=C` the value was “inactive”; for `Nc1c2c(nc3ccccc13)CCCC2O` (stereo not given), “inactive”; for `CC(=O)N[C@@H](CC(=O)N[C@@H](CCC(=O)O)C(=O)O)C(=O)O`, “inactive”. Consider `CCC1NC(=O)c2cc(S(N)(=O)=O)c(Cl)cc2N1` (stereo not given), for which the result was inactive. For `NC(=O)Cc1cccc(C(=O)c2ccccc2)c1N`, the result was inactive. Take `CCc1c(C)[nH]c2c1C(=O)C(CN1CCOCC1)CC2` (stereo not given): the result was inactive. Regarding `NC(=O)[C@@H]1CSSCCC(=O)N[C@@H](CCCCN=C(N)N)C(=O)NCC(=O)N[C@@H](CC(=O)O)C(=O)N[C@H](Cc2c[nH]c3ccccc23)C(=O)N2CCC[C@H]2C(=O)N1` ([Mpa][hArg]GD[dW]PC-NH2; disulfide 1-7), the outcome was inactive. `CCOc1ccc2ccccc2c1C(=O)N[C@@H]1C(=O)N2[C@@H]1SC(C)(C)[C@@H]2C(=O)O`: the result was inactive. Turning to `OCC(O)CN1CCN(c2ccccc2)CC1` (stereo not given), the outcome was inactive.

Take `O=C(O)Cc1csc(-c2ccc(Cl)cc2)n1`: the outcome was inactive. Regarding `CCCOCC(C)OCC(C)O` (stereo not given), the outcome was inactive. As to `CN1[C@@H]2CC[C@H]1CC(OC(=O)c1c[nH]c3ccccc13)C2` (stereo not given in full), the result was inactive.

Turning to `OCC(F)(F)F`, the result was inactive. Still for that read-out and setting: the result for `Nc1ccc(Cl)cc1[N+](=O)[O-]` reads “inactive”; that for `O=C1C(CCS(=O)c2ccccc2)C(=O)N(c2ccccc2)N1c1ccccc1` (stereo not given), “inactive”. Consider `NC[C@H]1O[C@H](O[C@H]2[C@H](O)[C@@H](O[C@H]3O[C@H](CO)[C@@H](O)[C@H](N)[C@H]3O)[C@H](N)C[C@@H]2N)[C@H](N)[C@@H](O)[C@@H]1O`, for which the result was inactive. On to `CC(C)C[C@@H](N)C(=O)O`, for which the result was inactive.

As to `Cc1ccc(N)cc1[N+](=O)[O-]`, the result was inactive.

`OCC1(CO)COC(C(Cl)(Cl)Cl)OC1`: the outcome was inactive. Take `C1=C\CC/C=C\CC/1`: the result was inactive.

For the molecule `CCCCc1ccc2nc(NC(=O)OC)[nH]c2c1`, the AC50 is 40.8 nM (active). For the molecule `CCOCC(O)COc1ccc(NC(=O)CC[S+](C)C)cc1` (stereo not given), the result was inactive.

For `CCNC(=O)NCCCOc1cccc(CN2CCCCC2)c1`, the outcome was inactive.

For `C=COCCCCO`, the outcome was inactive. For the molecule `CCCCCC(N)=O`, the result was inactive. As for `C[C@@H](O)C(=O)O`, the outcome was inactive. On to `C[C@H]1[C@H](NC(=O)C(=NOC(C)(C)C(=O)O)c2csc(N)n2)C(=O)N1S(=O)(=O)O`, for which the outcome was inactive. For `CCOc1cc(N)c(Cl)cc1C(=O)NCC1CN(Cc2ccc(F)cc2)CCO1` (stereo not given), the result was inactive. In the case of `CN1CCN(CCC(=O)N2c3ccccc3Sc3ccc(C(F)(F)F)cc32)CC1`, the outcome was inactive. Regarding `OCCCCCCCl`, the outcome was inactive. For the molecule `CC(C)NCC(O)COc1ccccc1-n1cccc1` (stereo not given), the outcome was inactive.

The target is the same in a further assay. The experiment in a line: TOX21_p53_BLA_p5_ratio: Tox21 HCT-116 p53 Agonism Beta-lactamase Assay, Ratio, Phase 5 (AID 2283599). Summed up: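 HCT-116 cells carrying a p53-inducible beta-lactamase reporter were seeded at 4000 cells/well and dosed after 5 h with compound in DMSO (217-fold dilution). After 16 h at 37C, CCF4-AM substrate was added for 2 h, and the 460/530 nm emission ratio was scored as gain-of-signal versus DMSO.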
Take `Cc1nc(-c2ccc(Cl)cc2)oc1COC(C)(C)C(=O)O`: the result was inactive. Regarding `CCCCCCCC/C=C\CCCCCCCC(=O)OC`, the outcome was inactive. Consider `O=C(O)CCNC(=O)c1ccccc1`, for which the outcome was inactive. With `CC(C)(C)c1ccc(C=O)cc1`, the outcome was inactive. Take `CC(C)CCC[C@@H](C)[C@H]1CC(=O)C2=C3CC[C@H]4C[C@@H](O)CC[C@]4(C)[C@H]3CC[C@@]21C`: the outcome was inactive. With `CC1(C)CO[C@@H](CC(=O)O)CN1`, the outcome was inactive. `C=CC(=O)OCCOCCOC(=O)C=C`: the outcome was inactive. The same measure, in the same setting: for `Nc1c2c(nc3ccccc13)CCCC2O` (stereo not given) the value was “inactive”; for `CC(=O)N[C@@H](CC(=O)N[C@@H](CCC(=O)O)C(=O)O)C(=O)O`, “inactive”; for `CCC1NC(=O)c2cc(S(N)(=O)=O)c(Cl)cc2N1` (stereo not given), “inactive”. On to `CCc1c(C)[nH]c2c1C(=O)C(CN1CCOCC1)CC2` (stereo not given), for which the result was inactive.

With `NC(=O)[C@@H]1CSSCCC(=O)N[C@@H](CCCCN=C(N)N)C(=O)NCC(=O)N[C@@H](CC(=O)O)C(=O)N[C@H](Cc2c[nH]c3ccccc23)C(=O)N2CCC[C@H]2C(=O)N1` ([Mpa][hArg]GD[dW]PC-NH2; disulfide 1-7), the outcome was inactive. In the case of `CCOc1ccc2ccccc2c1C(=O)N[C@@H]1C(=O)N2[C@@H]1SC(C)(C)[C@@H]2C(=O)O`, the outcome was inactive. The same measure, in the same setting: the result for `OCC(O)CN1CCN(c2ccccc2)CC1` (stereo not given) reads “inactive”. `O=C(O)Cc1csc(-c2ccc(Cl)cc2)n1`: the outcome was inactive. Regarding `CCCOCC(C)OCC(C)O` (stereo not given), the result was inactive. Take `Nc1ccc(Cl)cc1[N+](=O)[O-]`: the outcome was inactive. Consider `NC[C@H]1O[C@H](O[C@H]2[C@H](O)[C@@H](O[C@H]3O[C@H](CO)[C@@H](O)[C@H](N)[C@H]3O)[C@H](N)C[C@@H]2N)[C@H](N)[C@@H](O)[C@@H]1O`, for which the result was inactive. As for `CC(C)C[C@@H](N)C(=O)O`, the outcome was inactive. On the same count and under the same terms, the result for `OCC1(CO)COC(C(Cl)(Cl)Cl)OC1` reads “inactive”; that for `CCCCc1ccc2nc(NC(=O)OC)[nH]c2c1`, “inactive”. Regarding `CCOCC(O)COc1ccc(NC(=O)CC[S+](C)C)cc1` (stereo not given), the result was inactive. With `C=COCCCCO`, the outcome was inactive. Still for that read-out and setting: the result for `CCCCCC(N)=O` reads “inactive”; that for `C[C@@H](O)C(=O)O`, “inactive”. Take `CC(C)NCC(O)COc1ccccc1-n1cccc1` (stereo not given): the outcome was inactive.
